The list is not random: actives were taken first. Their share in the collection is about 5.7%.
GLP1R inv ag: qHTS of GLP-1 Receptor Inverse Agonists (Inhibition Mode) | HEK293 GLP-1R CRE-luciferase, luminescence, 24 h; GLP-1R form is constitutively active | Potency, µM (top dose mostly 38.3 µM), for inactives: top-dose activity change, negative = inhibition, hits mostly inhibitors | hit rate 1.6% among 410,000 | AID 624417, 2012; also: potency is read from the fitted curve at half-maximal effect; % is scaled to controls: 0 for no effect and ±100 for the full control effect; nearly all actives have a fitted effect of over 55% in size
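Constitutively active GLP-1R drives a cAMP-responsive luciferase in stably transfected HEK293 cells; test compounds are added after overnight (12 h) attachment and left 24 hr, and signal loss in luminescence marks inhibition.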
D3 ag: qHTS of D3 Dopamine Receptor Agonist: qHTS. D3R DiscoveRx beta-arrestin cells, luminescence, 90 min. max activation, %. hit rate 0.58% among 410,000. AID 652048, 2013; in the data active = max activation above about 30%; also: 0% is about no effect
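Agonist mode: compounds and dopamine controls were applied to plated cells for 90 min at 37 degrees C after an overnight attachment at 1500 cells/well. Luminescent read-out followed 30 - 60 minutes at room temperature with DiscoveRx detection reagent.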
GLP1R cytotox: qHTS of GLP-1 Receptor Inverse Agonists: Cytotox Screen | hit rate 0.13% among 410,000 | Potency, µM (doses to about 38.3 µM), for inactives: at the highest dose activity change, negative = inhibition, actives largely listed as inhibitors | AID 624418, 2012 | HEK293 cAMP-luciferase reporter cells, luminescence, 24 h;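 also: loss of luciferase light is scored as toxicity; potency is read from the fitted curve at half-maximal effect; % is scaled to controls: 0 for no effect and ±100 for the full control effect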
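Compound-treated cells are incubated 24 hr at 37 deg C under 5% CO2 after a 12 hour attachment period, then luciferase detection reagent is added and luminescence is measured following 12 min at room temperature; lowered signal indicates toxicity.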
D3 antag: qHTS of D3 Dopamine Receptor Antagonist: qHTS; D(3) dopamine receptor (Homo sapiens), P35462; D3R cells, DiscoveRx beta-arrestin luminescence, antagonist mode; active compounds read low; max response, negative = inhibition, %; hit rate 2.5% among 360,000; in the data active = max response below about -50%; inconclusive = no clear call, values can overlap the other calls; also: % is scaled to controls: 0 for no effect and ±100 for the full control effect
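Cells plated overnight at 1500 cells/well, then exposed to library compounds with dopamine controls for 90 minutes at 37 degrees C. DiscoveRx reagent added for 30–60 minutes at room temperature; luminescence read, quantitative HTS format.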
GLP-1R agonist: qHTS of GLP-1 Receptor Agonists. Glucagon-like peptide 1 receptor (Homo sapiens), P43220. HEK293 GLP-1R CRE-luciferase, luminescence, 4-6 h; cells express a hypersensitive GLP-1R form. Potency, µM (highest dose often 45.6 µM), without a hit: at the top dose activation, hits mostly activators. hit rate 0.007% among 380,000. AID 624172, 2012; also: potency is read from the fitted curve at half-maximal effect; % of control where 0% means no effect
ClpP mod: qHTS Assay for Activators of ClpP | ATP-dependent Clp protease proteolytic subunit (Bacillus subtilis (strain 168)), P80244 | purified B. subtilis ClpP, FRET peptide cleavage, 20 min | Potency, µM (top dose mostly 57.5 µM), without a hit: at the highest dose activity change, negative = active | hit rate 1.9% among 340,000; active = well fitted falling curve with a large enough effect; inconclusive = small, poorly fitted or top-dose-only effect; inactive = no such curve, though single readings can be large or run the other way; also: potency is read from the fitted curve at half-maximal effect; the source files actives as falling curves though it sought activators and does not explain the sign; nearly all actives have a fitted effect of over 65% in size
Target sequence (P80244 whole entry, looked up): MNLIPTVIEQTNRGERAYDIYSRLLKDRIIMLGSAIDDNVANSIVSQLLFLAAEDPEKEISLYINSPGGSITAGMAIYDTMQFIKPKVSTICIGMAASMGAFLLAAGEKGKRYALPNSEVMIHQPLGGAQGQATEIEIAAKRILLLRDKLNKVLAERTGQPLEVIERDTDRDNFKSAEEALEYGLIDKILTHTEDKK
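ClpP 10 microg/mL final, pH 8 Tris/KCl buffer with BSA, glycerol, Tween-20; compound pinned in; FRET-FV substrate; RT 20 min; Ex320/Em430; ΔFRET vs ADEP 5.8 microM, DMSO, no enzyme.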
The depositor's hits bear a star; ? = inconclusive; . = not tested or not shown. Unless noted, calls follow the shape of the dose curve; as a rule, active = well fitted curve in the direction sought with a large enough effect; inconclusive = small, poorly fitted or top-dose-only effect, or another doubt; inactive = no such curve, though single readings can be large; an effect the other way counts as inactive or inconclusive.

SMILES	GLP1R inv ag	D3 ag	GLP1R cytotox	D3 antag	GLP-1R agonist	ClpP mod
CC(C)(C)Nc1nc(NN)nc(NC(C)(C)C)n1	?	-15	?	-80*	-15%	0%
O=C(OCc1cc(=O)n2nc(C3CCCCC3)sc2n1)c1ccc(F)cc1	17%	4	7%	.	.	-2%
O=C(COC(=O)Cc1c(Cl)cccc1Cl)NCC1CCCO1 (stereo not given)	5%	-10	25%	-19	-9%	25µM*
COc1cc(CC(=O)OCC(=O)Nc2sccc2C(N)=O)cc(OC)c1OC	15%	32*	-9%	51	17%	.
CCC1(c2ccccc2)NC(=O)N(CC(=O)NNC(=O)CCN2CCN(c3ccccc3)CC2)C1=O (stereo not given)	-1%	-11	5%	-56*	-7%	4%
CN1C/C(=C/c2ccncc2)C(=O)/C(=C/c2ccncc2)C1	6%	1	-1%	11	0%	.
O=C(CCc1nc(-c2cccs2)no1)Nc1cccc([N+](=O)[O-])c1	-18%	5	-7%	.	.	4%
O=C(Cn1c(=O)n(Cc2ccc(C(=O)NCc3ccccc3Cl)cc2)c(=O)c2ccccc21)Nc1ccc(F)cc1	4%	-17	3%	.	-1%	-7%
COc1ccccc1C(=O)OCC(=O)NC12CC3CC(CC(C3)C1)C2	10µM*	-1	11%	-3	12%	.
O=C1c2ccccc2C(c2nnnn2-c2ccc3c(c2)OCCO3)N1Cc1cccnc1 (stereo not given)	13%	-2	0%	0	-1%	2%
COc1ccc(OC)c(NC(=O)c2cc3c(s2)-c2ccccc2SC3)c1	1%	0	16%	.	.	-17%
COc1ccc(CCNC(=O)CCc2c(C)c3ccc(O)c(C)c3oc2=O)cc1	6%	-1	52%	.	.	4%
CC(C)N=C(NS(=O)(=O)c1ccccc1)C(Cl)(Cl)Cl	4µM*	9	?	17	-7%	1%
CN(c1ccc(C(=O)NCCSC(C)(C)C)cc1)S(C)(=O)=O	1%	2	21%	7	-2%	10µM*
Cc1ccc(-c2cc(-c3ccc(C)cc3O)[nH]n2)cc1	?	-4	-9%	-6	-2%	-8%
CN(C)C(CNC(=O)c1cccc(S(=O)(=O)N(C)C)c1)c1ccccc1 (stereo not given)	13%	-3	-7%	0	-6%	1%
c1ccc2c(c1)CCN(c1nc3cc4c(cc3s1)OCCO4)C2	7.1µM*	6	-14%	5	-14%	-7%
Cc1ccc([C@@H]2CC=C(C(=O)O)[C@H](c3ccc(C(C)(C)C)cc3)N2S(=O)(=O)c2ccc(C)cc2)cc1	?	30*	-17%	0	-4%	2%
Nc1c(Cl)cc(/C=C2\C=Cc3ccccc32)cc1Cl	.	.	.	.	.	-1%
COc1ccc(C(=O)C[n+]2cccc3cc(C)ccc32)cc1	2%	-3	-4%	4	-6%	.
N#Cc1nc(-c2ccco2)oc1NCc1cccnc1	53%	21	-24%	-11	4%	26%
O=c1cc(-c2ccccc2)oc2ccccc12	38%	-10	0%	4	?	0%
O=C(c1cc(C2CC2)nc2ccccc12)N1N=C(C(F)F)CC1(O)C(F)F (stereo not given)	-22%	1	9%	22	11%	-7%
O[C@@H]1CN(CC2CCCCC2)[C@@H](c2ccccc2)C[C@H]1n1cc(-c2ccc(F)cc2)nn1	4µM*	5	?	10	-1%	-6%
COc1ccccc1N1CCN(C(CNC(=O)C2CCCCC2)c2cccnc2)CC1 (stereo not given)	4%	-14	3%	-71*	-3%	-1%

Screening data as filed in PubChem.
